KB-V1 MDR tox = kills drug-selected multidrug resistant KB-V1 cells; Potency, µM (series often up to 46.1 µM), most hits filed as cytotoxic; AID 1347076; KB-V1 MDR cells viability, CellTiter-Glo, 72 h; actives 3.4% (n = 400,000); further: on the % scale 0 is the no-effect control and ±100 the full control effect; nearly all actives have a fitted effect of over 60% in size
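Following 72 h at 37 degrees C with compound, KB-V1 cell viability was read by CellTiter-Glo luminescence, medium being phenol-red-free DMEM plus 10% FBS; concentration-response parameters came from normalized, curve-fitted qHTS data.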
TSG101-PTAP inh = blocks PTAP/TSG101 interaction to inhibit HIV-1 budding; Q99816; Fluorescence polarization, FITC-PTAP peptide / Tsg101 binding; Potency, µM (series often up to 115 µM), for inactives: at the highest dose activity change, negative = inhibition, most hits filed as inhibitors; 340,000 tested, under 10 active; active means well fitted inhibition curve with a large enough effect in the main read-out, with a control signal flat, not every such curve was filed as active; inconclusive means small, poorly fitted or top-dose-only effect, or effect the other way, or a change in a side signal; inactive means no such curve, though single readings can be large or run the other way; further: % of control where 0% means no effect
Target sequence (Q99816 whole entry, looked up): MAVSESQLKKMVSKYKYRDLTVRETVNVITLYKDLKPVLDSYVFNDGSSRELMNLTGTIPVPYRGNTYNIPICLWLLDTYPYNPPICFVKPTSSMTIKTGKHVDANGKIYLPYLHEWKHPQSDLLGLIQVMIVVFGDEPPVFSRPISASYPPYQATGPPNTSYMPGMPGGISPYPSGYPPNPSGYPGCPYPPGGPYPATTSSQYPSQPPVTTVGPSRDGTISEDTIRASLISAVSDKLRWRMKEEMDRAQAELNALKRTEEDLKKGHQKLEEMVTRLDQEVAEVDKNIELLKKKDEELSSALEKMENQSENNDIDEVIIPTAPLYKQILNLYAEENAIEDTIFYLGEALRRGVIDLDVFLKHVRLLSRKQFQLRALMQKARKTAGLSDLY
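Compounds were pin-transferred onto Tsg101 binding domain (10 uM final) in HEPES pH 7.5 buffer, then FITC-PTAP peptide was added at 50 nM final. After 20 min at RT, polarization reported peptide displacement across a qHTS concentration series.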
RGS4 inh = inhibitors of human regulator of G protein signaling 4; Transcreener GDP fluorescence polarization, RGS4-accelerated GTP hydrolysis; Potency, µM (top dose mostly 114 µM), for the others: top-dose activity change, negative = inhibition, hits mostly inhibitors; actives 0.039% (n = 390,000); further: on the % scale 0 is the no-effect control and ±100 the full control effect; nearly all actives have a fitted effect of over 75% in size
Target sequence (P49798 whole entry, looked up): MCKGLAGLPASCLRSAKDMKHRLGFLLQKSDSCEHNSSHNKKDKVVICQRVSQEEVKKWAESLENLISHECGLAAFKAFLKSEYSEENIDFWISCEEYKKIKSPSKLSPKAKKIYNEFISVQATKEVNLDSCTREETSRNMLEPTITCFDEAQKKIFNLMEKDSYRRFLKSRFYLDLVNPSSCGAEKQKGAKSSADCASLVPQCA
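MLSMR compounds (23 nl, pin-transferred) preincubated 10 min at room temperature with a 500nM (2x) first reagent, then RGS4 at 900nM (2x) plus Transcreener GDP mix added; fluorescence polarization (620/688 nm) read before and after 90 min at 30 °C.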
KB-3-1 cytotox = KB-3-1 parental cell cytotoxicity; Potency, µM (top dose mostly 46.1 µM), actives largely listed as cytotoxic; AID 1347075; KB-3-1 viability, CellTiter-Glo ATP luminescence, 72 h; actives 1.4% (n = 400,000); further: on the % scale 0 is the no-effect control and ±100 the full control effect; nearly all actives have a fitted effect of over 60% in size
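Here the drug-naive KB-3-1 line serves as comparator for MDR sub-line selectivity; cells received compound titrations, 72 h at 37 °C, then CellTiter-Glo readout.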
SW480 rereplic = induces DNA re-replication in SW480 colon adenocarcinoma cells. SW480 DNA re-replication, Hoechst DNA content imaging, 48 h. Potency, µM (series often up to 46.1 µM), inactives show at the top dose re-replication activation, most hits filed as activators. actives 1.8% (n = 340,000). AID 624297; further: % of control where 0% means no effect; nearly all actives have a fitted effect of over 55% in size
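SW480 cells exposed to compounds for 48 hr at 37 C, 5% CO2, then Hoechst-stained 40 min. Nuclear DNA content imaged by fluorescence scanning (405 nm excitation, 500-530 nm emission); re-replication scored as increased high-intensity nuclei.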
MCF10A rerep = inducers of DNA re-replication in MCF 10A breast cells; MCF 10A DNA re-replication, Hoechst nuclear intensity, 48 h; Potency, µM (series often up to 46.1 µM), inactives show top-dose activity, positive = re-replication, most hits filed as activators; actives 2.9% (n = 350,000); further: % of control where 0% means no effect; nearly all actives have a fitted effect of over 50% in size
* hit, by the source's call; i = inactive; ? = inconclusive; · = no result shown; [ ] = dose if it differs, or a comment. Hits are enriched below; roughly 6.6% of the tested compounds scored in any of these assays. Unless noted, the call rests on the fitted dose curve; in most records, active means well fitted curve in the direction sought with a large enough effect; inconclusive means small, poorly fitted or top-dose-only effect, or another doubt; inactive means no such curve, though single readings can be large; an effect the other way counts as inactive or inconclusive. Potency means the concentration at half of the fitted maximal effect.

SMILES	KB-V1 MDR tox	TSG101-PTAP inh	RGS4 inh	KB-3-1 cytotox	SW480 rereplic	MCF10A rerep
CC12CCC(C(=O)Nc3ccc(Cl)cc3)([C@H](Br)C1=O)C2(C)C (stereo partly specified)	i	-4%	-11%	i	-44%	-5%
CCOc1ccccc1NC(=O)CN1C(=O)CC(c2ccco2)Sc2ccccc21 (stereo unspecified)	13µM*	·	-4%	?	·	·
C=CCNc1nc(Nc2ccc(OC)c(OC)c2)c2sc(-c3ccccc3)cc2n1	?	·	·	2.1µM*	·	·
CC(C)c1ccc(NC(=O)C2CCC(CNC(=O)[C@@H]3Cc4ccccc4CN3)CC2)cc1 (stereo partly specified)	?	-1%	25%	i	?	15µM*
O=C1/C(=C/c2cccnc2)SC(=S)N1C1CCS(=O)(=O)C1 (stereo unspecified)	?	-1%	-36%	?	?	15µM*
O=C(Nc1ccccc1-c1nnc(SCc2ccccc2Cl)o1)c1ccccc1	15µM*	-1%	-19%	i	4%	?
CNC(=O)COC(=O)/C=C/c1cn(-c2ccccc2)nc1-c1ccc2c(c1)OCCO2	i	-6%	8%	i	-5%	-7%
C/C(=N\NC(=O)c1c(Br)c(C)nn1C)c1ccc(NC(=O)c2ccoc2C)cc1	i	?	1%	i	-189%	13%
COc1c(C)cc(Br)cc1C(=O)Nc1ccccc1N1CCN(C(=O)c2ccccc2)CC1	23µM*	5%	4%	?	2%	1%
Cc1ccc(S(=O)(=O)CCC(=O)OCC(=O)N2CCN(c3ccccc3)CC2)cc1	i	-4%	-14%	i	-1%	0%
COc1cccc(CNc2nc3cc(-c4ccsc4)sc3c(=O)n2C)c1OC	2.6µM*	·	·	9.2µM*	·	·
CCCC(=O)N1N=C(c2ccccc2)CC1c1cn(C)c2ccccc12 (stereo unspecified)	?	2%	-3%	i	?	23µM*
CC1(C)CC(=O)c2cc(OCC(=O)N3CCCCCC3)ccc2O1	18µM*	-5%	9%	i	-12%	9%
O=C1c2ccccc2C(=O)N1c1cccc(O)c1	i	·	30%	?	·	·
CCOC(=O)CCSc1nc(-c2ccc3c(c2)OCO3)cc(C(F)(F)F)c1C#N	i	-6%	12%	i	-5%	5%
CCOC(=O)c1c(C)[nH]c(C(=O)N/N=C/c2cc([N+](=O)[O-])ccc2O)c1C	?	-5%	9%	12µM*	7%	-1%
Oc1c(N=NC(=S)Nc2ccccc2F)c2ccccc2n1Cc1cccc(Cl)c1	i	-3%	-28%	6.5µM*	0%	7%
CC1=NNC(=O)/C1=C\c1cn(-c2ccccc2)nc1-c1ccccc1	?	1%	?	?	10%	3.7µM*
COc1cccc(CCNC(=O)c2cnc3sc(N4CCOCC4)nn3c2=O)c1	i	·	-1%	i	·	·
Cn1c(-c2ccccc2)cc2c3no[n+]([O-])c3ccc21	?	-3%	8%	3.7µM*	3.7µM*	?
Cc1c2cnn(-c3ccccc3)c(=O)c2c(C)n1CCCC(=O)Nc1ccc(F)cc1F	i	·	15%	i	·	·
Cc1ccc(CNC(=O)C2CCN(S(=O)(=O)c3ccc4[nH]c(=O)ccc4c3)CC2)cc1	?	·	25%	i	·	·
O=C(O)/C=C/c1ccc([N+](=O)[O-])o1	i	-1%	-30%	i	?	?
NC(=O)Cn1c(=O)n(CCCCCC(=O)NCc2ccccc2)c(=O)c2sccc21	i	·	-14%	i	·	·
O=C(Nc1ccc(Cl)cc1)c1cc(S(=O)(=O)N2CCCc3ccccc32)ccc1F	·	·	-3%	·	·	·
SMILES	KB-V1 MDR tox	TSG101-PTAP inh	RGS4 inh	KB-3-1 cytotox	SW480 rereplic	MCF10A rerep
CC(=O)c1c(C)nc2nc(-c3ccccc3)nn2c1C	?	·	18%	i	·	·
COc1cccc(NC(=O)c2ccccc2-c2nc(-c3ccc(F)cc3)no2)c1	18µM*	0%	-5%	i	3%	7%
O=C(CCn1c(=O)c2sccc2n(Cc2cccc(F)c2)c1=O)NCc1ccc2c(c1)OCO2	·	·	-11%	·	·	·
CCc1ccccc1NC(=O)CN(C)C(=O)CSc1nnc(Nc2cccc(C)c2C)s1	18µM*	-2%	8%	i	-4%	15%
Nc1[nH]n2c(=O)cc(-c3ccccc3)nc2c1N=Nc1ccccc1	?	-10%	-6%	8.2µM*	6%	?
C=CCNc1oc(/C=C/c2ccccc2)nc1C#N	18µM*	-6%	-34%	i	21µM*	8.2µM*
CCCS(=O)(=O)NCCc1csc2nc(-c3ccc(OC)cc3)nn12	·	·	-6%	·	·	·
Cc1oc2c(c1C(=O)Nc1ccc(Cl)cc1F)C1=NCCN1C=N2	i	·	-7%	i	·	·
CCOc1ccccc1NC(=O)Nc1cnccn1	6.5µM*	1%	-3%	i	6%	-8%
CCOC(=O)c1sc2ccccc2c1S(=O)(=O)Nc1ccc(OC)c(Cl)c1	i	·	-36%	i	·	·
CC(=O)N1CCN(C(=O)c2[nH]c(C(F)(F)F)nc2-c2ccccc2)CC1	i	·	·	i	·	·
COc1ccccc1C(=O)Nc1nnc(CCc2ccccc2)s1	?	-9%	23%	12µM*	6.5µM*	?
Cc1ccc2nc(SCc3nc4c(cnn4-c4ccccc4)c(=O)[nH]3)[nH]c2c1	2.3µM*	-2%	1%	2.6µM*	-2%	?
CSc1ccc(CNC(=O)Cc2csc3ccccc23)cc1	·	·	-18%	·	·	·
CCOc1ccc(C(NC(C)=O)c2cc(Cl)c3cccnc3c2O)cc1 (stereo unspecified)	i	·	·	i	·	·
COC(=O)c1sccc1NC(=O)c1cc(-c2ccc(C)cc2C)nc2ccccc12	?	-4%	-8%	?	2%	12µM*
CCC(=O)N1Cc2cc(C(=O)Nc3nccs3)nc(-c3cccc(-c4ccccc4OC)c3)c2[C@@H]1CCO	23µM*	·	·	i	·	·
Cc1ccc(NC(=O)N2CCC(CN3CCC(C)CC3)CC2)cc1F	i	·	29%	i	·	·
CCCCC[C@@H](C)N1C[C@@H](COCc2ccccc2)Oc2cc(N3CC[C@@H](O)C3)ccc2S1(=O)=O	i	·	·	?	·	·
CCOC(=O)c1c(Nc2cccc(C)c2)nnc(-c2ccccc2)c1-c1ccccc1	?	·	6%	16µM*	·	·

High-throughput results: PubChem BioAssay, National Center for Advancing Translational Sciences (NCATS)
